Screening data deposited in PubChem BioAssay by National Center for Advancing Translational Sciences (NCATS).
An excerpt weighted towards active compounds, which were near 9.2% of everything screened.
Rab9 prom act = Rab9 promoter activation; Potency, µM (titrated, usually from 9.22 µM), for inactives: top-dose activation, negative = inhibition, most hits filed as activators; 320,000 compounds, 2.8% hits; Huh7 Rab9 promoter-luciferase reporter, luminescence, 24 h; further: % of control where 0% means no effect; nearly all actives have a fitted effect of over 60% in size
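Rab9 promoter-driven luciferase in stably transfected Huh7 cells; 1500 cells/well rested 2 h, exposed to compound in DMSO for 24 h at 37 °C, 5% CO2. Luminescence read 10 min after adding luciferase reagent at ambient temperature.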
NPC1 prom act = activators of NPC1 promoter; 320,000 compounds, 2.4% hits; Huh7 NPC1 promoter luciferase reporter, 24 h; Potency, µM (doses to about 9.22 µM), inactives show top-dose activation, actives largely listed as activators; further: % of control where 0% means no effect; nearly all actives have a fitted effect of over 60% in size
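Quantitative HTS used a cell-based reporter: Huh7 cells stably bearing the NPC1 promoter upstream of luciferase were treated with compounds for 24 h, and promoter activation was read as luminescence.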
FLuc counter = counter-screen for miR-21 project: firefly luciferase inhibitors or activators; P08659; purified FLuc, Km substrates, luminescence inhibition; Potency, µM (series often up to 57.5 µM), for the others: at the top dose activity change, negative = inhibition, most hits filed as inhibitors; 360,000 compounds, 6.9% hits; AID 588342;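 further: plate controls were vehicle for no effect and reference inhibitor for full effect; nearly all actives have a fitted effect of over 55% in size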
Target sequence (P08659 whole entry, looked up): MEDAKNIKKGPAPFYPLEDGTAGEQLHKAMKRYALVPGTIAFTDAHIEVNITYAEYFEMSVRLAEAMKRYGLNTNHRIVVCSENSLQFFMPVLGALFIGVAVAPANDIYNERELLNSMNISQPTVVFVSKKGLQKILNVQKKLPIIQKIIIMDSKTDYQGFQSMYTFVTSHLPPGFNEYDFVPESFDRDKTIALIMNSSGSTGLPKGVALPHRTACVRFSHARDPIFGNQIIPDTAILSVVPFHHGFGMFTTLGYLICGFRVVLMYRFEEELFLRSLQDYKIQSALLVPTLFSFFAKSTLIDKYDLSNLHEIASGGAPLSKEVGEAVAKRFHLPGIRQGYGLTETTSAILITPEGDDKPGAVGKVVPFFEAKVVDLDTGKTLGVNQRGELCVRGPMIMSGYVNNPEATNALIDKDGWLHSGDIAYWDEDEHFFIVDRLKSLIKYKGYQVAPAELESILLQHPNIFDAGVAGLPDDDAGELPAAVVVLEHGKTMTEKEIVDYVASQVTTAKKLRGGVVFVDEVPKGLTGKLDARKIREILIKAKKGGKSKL
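Purified P. pyralis luciferase, 10 nM final, with Km-level 10 uM D-luciferin and 10 uM ATP in 50 mM Tris acetate pH 7.5, 10 mM Mg acetate, 0.01% Tween-20, 0.05% BSA; 6-point qHTS titration about 60 µM downward; luminescence read.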
ELG1 repair inh = ELG1-dependent DNA repair inhibition. HEK293T ELG1-luciferase reporter, luminescence, 16 h; DNA damage induced by 5-fluorouridine. Potency, µM (series often up to 46.1 µM), inactives show top-dose activity change, negative = inhibition, most hits filed as inhibitors. 330,000 compounds, 2.3% hits. AID 504467; further: on the % scale 0 is the no-effect control and ±100 the full control effect; nearly all actives have a fitted effect of over 55% in size
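5-Fluorouridine DNA damage + compound/DMSO, 2,000 cells/well, 16 h, 37 °C/5% CO2. ONE-Glo, 30 min RT, luminescence. Readout = decrease in reporter signal.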
SMN2 splice up = SMN2 splice variant enhancement; HEK293 SMN2-luciferase splicing reporter, luminescence, 30-36 h; Potency, µM (series often up to 46.1 µM), for the others: at the highest dose activity change, positive = activation, most hits filed as activators; 210,000 compounds, 2.8% hits; further: % of control where 0% means no effect; nearly all actives have a fitted effect of over 55% in size
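HEK293 cells carry an SMN2 minigene-luciferase reporter in which exon 7 inclusion puts luciferase in frame. Cells were seeded at 2000 cells/well, attached for 10-12 hours, then exposed to compounds for 30-36 hours at 37C before ONE-Glo luminescence.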
ELG1 genotoxic = induces genotoxicity in HEK293T cells with luciferase-tagged ELG1. Potency, µM (highest dose often 46 µM), without a hit: at the top dose activity change, positive = activation, most hits filed as activators. 330,000 compounds, 1.3% hits. HEK293T ELG1-luciferase reporter, luminescence, 16 h. AID 504466; further: % of control where 0% means no effect; nearly all actives have a fitted effect of over 60% in size
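Screening used a luciferase reporter fused to human ELG1 in HEK293T cells. Luminescence was read on a CCD plate imager after 16 hr exposure and 30 min ONE-Glo incubation.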
* hit, by the source's call; ? = inconclusive; · = no result shown; [ ] = remark or other dose. The call rests on the fitted dose curve; in most records, active means well fitted curve in the direction sought with a large enough effect; inconclusive means small, poorly fitted or top-dose-only effect, or another doubt; inactive means no such curve, though single readings can be large; an effect the other way counts as inactive or inconclusive. Potency means the concentration at half of the fitted maximal effect.

SMILES	Rab9 prom act	NPC1 prom act	FLuc counter	ELG1 repair inh	SMN2 splice up	ELG1 genotoxic
CN(C)c1ccccc1C(=O)c1ccccc1N(C)C	-11%	-12%	19µM*	?	5µM*	21µM*
Cc1ccc(C(=O)N/N=C\c2ccncc2)s1	22%	21%	?	?	·	?
O=C(N/N=C/c1ccc2ncccc2c1)c1cc(-c2cccs2)nc2ccccc12	0%	-5%	?	?	·	-9%
COc1ccc(-c2noc(C)c2-c2ccc3ccccc3n2)c(O)c1	4%	3%	1%	?	-37%	-5%
COc1ccc2[nH]c(C(=O)N/N=C/c3ccccc3OC)cc2c1	0%	-18%	19µM*	?	·	-4%
CCOc1ccc(OCc2cccc(C(=O)N3CCCCCC3)c2)cc1	0.28µM*	0.32µM*	0.54µM*	?	1.8µM*	?
Cc1nc2cc(NC(=O)C3COc4ccccc4O3)ccc2s1 (stereo not given)	?	?	12µM*	?	·	?
COc1ccc(CC(=O)N/N=C/c2ccc(-c3cccc(C(=O)O)c3)o2)cc1OC	1%	12%	?	39%	·	15%
Cc1cc(C)n2c(Nc3ccc(Cl)cc3)c(-c3ccsc3)nc2n1	·	·	-11%	·	7%	·
O=C(CNC(=O)c1cc(Cl)nc2ccccc12)Nc1ccccc1Br	-2%	-1%	7%	15%	·	0%
Cn1cccc1/C=C1\SC(=Nc2cccc(O)c2)NC1=O	?	12%	12µM*	?	·	?
COc1cc(/C=C/C(=O)c2ccc3c(c2)OCO3)cc(Cl)c1O	1%	-4%	8.5µM*	-11%	·	-2%
Clc1ccc(CSCc2ccc(Cl)cc2Cl)c(Cl)c1	·	·	·	·	-1%[9.22 µM]	·
Oc1ccc(N=Nc2ccc3c(c2)OCCO3)c(O)c1	1.1µM*	1.3µM*	1.2µM*	?	·	?
CCC1(C)Cc2c(sc3nc(SC)n(-c4ccc(C)cc4)c(=O)c23)CO1 (stereo not given)	·	·	-12%	·	-14%	·
CC1=Nc2ccccc2N=C(NC(=O)CN2CCN(c3ccc(F)cc3)CC2)C1c1ccccc1 (stereo not given)	-5%	1%	-1%	2%	·	-6%
O=C(N/N=C/c1cccnc1)c1sc2ccccc2c1Cl	11%	0%	19µM*	-1%	·	8%
COc1cc(/C=N/NC(=O)c2cccc(NC(=O)c3ccccc3Cl)c2)ccc1O	-5%	5%	15µM*	?	-7%	-9%
COc1ccc(CNC(=O)c2cc3c(=O)n(Cc4cccs4)ccc3nc2C)cc1	·	·	-9%	·	·	·
Cn1c(N)c(C(=O)CSc2nnc3n2CCCCC3)c(=O)n(C)c1=O	·	·	·	0%	·	1%
CCc1noc(C)c1C(=O)NCCc1ccccc1	?	?	?	?	·	16µM*
O=C(/C=C\Nc1ccc2c(c1)OCO2)c1ccc(Cl)s1	0.32µM*	0.4µM*	0.24µM*	?	3.5µM*	0.82µM*
Cc1ccc(NC(=O)CN2CCc3cc4c(cc3C2C)OCCCO4)cc1 (stereo not given)	3%	1%	3%	18µM*	·	-3%
CCCn1nnc(NC(=O)c2ccc(-c3ccccc3)cc2)n1	2.5µM*	2.5µM*	9.5µM*	?	?	?
CCC1CCCCN1CCCNC(=O)c1ccc2c(c1)sc1nc(-c3ccc(F)cc3)cn12 (stereo not given)	·	·	-6%	·	·	·
SMILES	Rab9 prom act	NPC1 prom act	FLuc counter	ELG1 repair inh	SMN2 splice up	ELG1 genotoxic
CCc1ccc(/C=C/C(=O)c2c(C)cc(C)[nH]c2=O)cc1	-10%	-5%	?	21µM*	-76%	-52%
O=C(Nc1nc2ccc(Br)cc2s1)c1ccco1	0.63µM*	1.3µM*	3µM*	?	·	?
CCOC(=O)c1ccc(NC(=O)c2sc3ccccc3c2Cl)cc1	·	·	3%	·	7%	·
Cn1c(CCNC(=O)c2ccco2)nc2cc(NC(=O)COc3ccc(Cl)cc3)ccc21	·	·	-4%	·	-10%	·
Cc1csc2c(=O)sc(NC(=O)c3ccco3)nc12	-1%	4%	?	4%	·	1%
CCc1nc2ccc(C(=O)NCCc3ccc(OC)cc3)cc2nc1CC	-2%	-4%	-5%	-8%	·	-10%
COc1cc(OC)c(OC)cc1/C=C1\CC(C)C/C(=C\c2cc(OC)c(OC)cc2OC)C1=O (stereo not given)	-8%	-6%	3%	7.3µM*	·	-18%
Cn1c(C(=O)N2CCC(C(=O)N3CCN(Cc4ccc5c(c4)OCO5)CC3)CC2)cc2sccc21	-15%	-8%	1%	7.3µM*	-38%	-28%
O=C(Nc1ccc(N2CCCC2)cc1)c1cccc(F)c1	0.32µM*	0.35µM*	1.3µM*	?	0.63µM*	0.37µM*
COc1ccc(/C=C/C(=O)c2c(O)c(OC)c3occc3c2OC)cc1	-1%	-6%	?	3%	·	-5%
CCc1ccc(-n2nc(CO)c(C(=O)NCCOC)n2)cc1	·	·	17µM*	·	-2%	·
O=C(Nc1ccc(-c2n[nH]c(=S)o2)cc1)c1ccccc1Br	-1%	4%	15µM*	7%	·	3%
Cc1nc(NC(=O)c2ccccc2)sc1-c1csc(Nc2ccc(F)cc2)n1	-2%	-5%	7.6µM*	?	-46%	-12%
O=C(/C=C/c1ccc(F)cc1)c1ccc(N2CCOCC2)cc1	26%	6%	1.2µM*	15%	·	4%
CCc1ccccc1NC(=O)CN1C(=O)COc2ccc(S(=O)(=O)N3CCCCCC3)cc21	·	·	-1%	·	·	·
OC1(c2ccc(OC(F)F)cc2)CSC(=Nc2cccnc2)N1Cc1ccco1 (stereo not given)	-14%	-5%	0%	18µM*	-92%	-15%
CCc1ccc(/C=C/C(=O)c2ccc(S(=O)(=O)N(C)C)cc2)cc1	6%	2%	-10%	3%	-30%	1%
O=C(COc1ccccc1[N+](=O)[O-])Nc1cccnc1	?	29%	?	?	·	?
CCN(CC)S(=O)(=O)c1ccc2oc(C(=O)Nc3cc(C)ccc3OC)c(C)c2c1	·	·	-1%	·	·	·
CCCCCOc1ccc(/C=C/C(=O)Nc2sc(C)c(C)c2C(=O)OCC)cc1OC	·	·	-2%	·	-5%	·
Cc1ccc(C(=O)NC2CCSC2=O)cc1 (stereo not given)	-8%	0%	4%	26%	-15%	6%
O=C(NNC(=O)C12CC3CC(CC(C3)C1)C2)c1ccccc1F	-1%	-1%	-2%	7%	·	0%
